Data as given in PubChem BioAssay (NCATS).
Inconclusive results are not listed. Values without a mark were called inactive. Calls of active or inactive are those of the source. The call rests on the fitted dose curve; in most records, active means well fitted inhibition curve with a large enough effect; inconclusive means small, poorly fitted or top-dose-only effect; inactive means flat fitted curve, though single readings scatter.

Each compound was assayed on Zika virus NS2B-NS3 protease (assay: Primary screen GU AMC qHTS for Zika virus inhibitors (AID 1347154;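 further: 0% = no-inhibitor control and -100% = no-enzyme control; nearly all actives have a fitted effect of over 70% in size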)). Settings: Zika NS2B-NS3 unlinked protease, AMC fluorogenic substrate; series mostly up to 54.1 µM; activity change, negative = inhibition: at the top concentration.
Outline: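 Unlinked Zika NS2B hydrophilic domain–NS3 protease complex at 25 nM in 10 mM Tris-HCl pH 8.0, 0.01% Tween 20, with an AMC peptide substrate. Fluorescence change (340/450 nm) over 15 min at room temperature, normalized to controls, fitted to 4-parameter Hill.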

SMILES | Potency | activity change, negative = inhibition
COc1ccc(C(=O)c2c(C)n(CCN3CCOCC3)c3cc(I)ccc23)cc1 | inactive | 
C=CCON=C(C[C@H]1O[C@@H]2O[C@]3(C)CC[C@@H]4[C@H](C)CC[C@@H]([C@H]1C)[C@@]24OO3)[C@H]1O[C@@H]2O[C@]3(C)CC[C@H]4[C@H](C)CC[C@@H]([C@@H]1C)[C@@]24OO3 |  | -8.1%
Clc1cnc(Oc2ccc(Oc3ncc(Cl)cc3Cl)cc2)c(Cl)c1 |  | 5.79%
COC(=O)[C@@H](N)CCCN=C(N)N[N+](=O)[O-] |  | 13.4%
CC(=Cc1csc(C)n1)[C@@H]1C[C@H]2O[C@]2(C)CCC[C@H](C)[C@@H](O)[C@@H](C)C(=O)C(C)(C)[C@@H](O)CC(=O)O1 |  | 12.9%
COC1=CC(C)=C[C@@H](C)[C@@H](O)[C@@H](C)CC(C)=CC=C[C@H](OC)[C@H]([C@@H](C)[C@@H](O)[C@H](C)[C@@]2(O)C[C@@H](O)[C@H](C)[C@@H](C(C)C)O2)OC1=O |  | -0.984%
CC=C(C)C(=O)N[C@@H](c1ccccc1)[C@@H](O)C(=O)O[C@H]1C[C@@]2(O)[C@@H](OC(=O)c3ccccc3)[C@@H]3[C@]4(OC(C)=O)CO[C@@H]4C[C@H](O)[C@@]3(C)C(=O)[C@H](OC(C)=O)C(=C1C)C2(C)C |  | 9.72%
c1ccc2sc(C3(N4CCCCC4)CCCCC3)cc2c1 | inactive | 
S=C(SSC(=S)N1CCCCC1)N1CCCCC1 |  | -5.68%
CO[C@H]1CCC(O[C@H]2C[C@H]([C@]3(C)CC[C@]4(C[C@H](O)[C@@H](C)[C@@H]([C@@H](C)C=C(C)C(=O)[C@H](C)C[C@H](C)C(=O)O)O4)O3)O[C@]3(O[C@@H]([C@H]4O[C@@](O)(CO)[C@H](C)C[C@H]4C)C[C@H]3C)[C@H]2C)O[C@H]1C (some centres not stated) |  | 5.87%
NC(CCP(=O)(O)O)C(=O)O (configuration not stated) |  | 13.1%
O=[N+]([O-])c1c(Cl)c(Cl)cc(Cl)c1Cl |  | 0.484% [at 104 µM]
